Our source for the growth values is PubChem BioAssay (NCI).

Test in all cases: NCI-60 one-dose screen, 48 h (100 = growth as untreated, 0 = no growth, -100 = all killed)
Holding throughout (details): 10 µM unless noted

In test [1] the test system is NCI-H23 lung.
The test system of test [2] is NCI-H226 lung.
Test [3] has as its system NCI-H322M lung.
In test [4] the test system is HOP-62 NSCLC.
In test [5] the test system is NCI-H460 lung.
Test [6] has as its system NCI-H522 lung.
Test [7] has as its system A549/ATCC NSCLC.
Test [8] has as its system 786-0 renal.
The test system of test [9] is COLO 205 colon.
The test system of test [10] is DU-145 prostate.

The structures appear in SMILES notation. The panel holds about 83,000 compounds, 20% with a hit somewhere; the sample as a whole holds those more often.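 How to read the values: 0–100, growth inhibition (40 = 60% inhibited); 0, no net growth; -100 to 0, cell death (-40 = 40% of starting cells died; -100 = all dead).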 Unmarked numbers belong to inactive results. Activity calls are given as the source filed them. The calls were made as follows: active = growth percent below 10; inactive = the rest.

For `CSC1=Nc2c(c(C)c(-c3ccccc3)n2CCCN2CCCCC2)C2=NC(=O)C[C@H](C)N12`, the growth was 63.1% in [1]; 68.9% in test [2]; 62.1% in test [3]; 81.6% in [4]; 38.3% in [5]; 35.5% in test [6]. Also, the growth was 32.2% in test [7], 80.1% in [8], -87% (active) in test [9] and 47.6% in test [10].

With `Cc1c(NCc2nnc3n(Cc4ccccc4)c(=O)c4c5c(sc4n23)CCCC5)c(=O)n(-c2ccccc2)n1C`, the growth in [1] is 92.4%; in test [2], 94.8%; in test [3], 92.2%; in test [4], 105%; in test [5], 98.9%; in test [6] it was 71.3%. For the same compound, the growth in test [7] was 66.7%; in test [8] it was 72.3%; in test [9] it was 101%; in test [10], 75.6%.

Consider `Clc1ccccc1[C@@H]1C[C@@H]2Cc3cc(Br)c4ccccc4c3N1O2`, for which the growth is 50.8% in [1]; 73.5% in [2]; 61% in test [3]; 54.3% in test [4]; 18.1% in [5]; 20% in [6]. For the same compound, the growth in test [7] is 48%; in test [8], 56.1%; in test [9], 33.1%; in test [10], 61%.

`O=C1CC(C(F)(F)F)=NN1C(=O)c1nn(-c2ccc(Cl)cc2)cc1O`: the growth was 101% in test [1]; 79.8% in [2]; 15.6% in [3]; 70.2% in [4]; 71.2% in test [5]; 89.9% in [6]. For the same compound, the growth in test [7] is 91.2%; in test [8], 97.7%; in test [9], 125%; in [10], 83.6%.

For `CC1SC(c2c(Cl)cccc2Cl)N(NC(=O)c2[nH]c3ccc(F)cc3c2-c2ccccc2)C1=O` (stereo not given), the growth is 48% in test [1]; 58.5% in test [2]; 4.84% (active) in test [3]; -44.6% (active) in test [4]; 8.08% (active) in test [5]; 69% in [6]. For the same compound, the growth was -1.11% (active) in test [7], 33.8% in [8], 35.1% in test [9] and 24.1% in test [10].

Take `Cc1cc(C)n(C(=O)c2nn(-c3ccc(Cl)cc3)cc2O)n1`: the growth in test [1] is 9.42% (active); in test [2] it was 44.9%; in test [3], 37.2%; in test [4] it was 47.8%; in [5], 5.55% (active); in test [6], 59.6%. Also, the growth in [7] is 11.6%; in [8] it was 95.7%; in [9], 106%; in [10], 30%.

Regarding `Cn1c(=O)c2c(nc(Br)n2CCC(=O)Nc2ccc(F)cc2)n(C)c1=O`, the growth in test [1] is 101%; in test [2], 101%; in test [3] it was 106%; in [4] it was 92.4%; in test [5], 109%; in [6], 87.9%. The growth was 85.2% in test [7], 100% in test [8], 112% in test [9] and 118% in test [10].

As to `CCCCCCCC/C=C/CCCCCCCC1=NC(C)(C)CN1CCO`, the growth in test [1] is 47.1%; in test [2] it was 83.3%; in test [3], 50.8%; in [4] it was 6.19% (active); in test [5], -39.5% (active); in test [6], -45.2% (active). In addition, the growth in test [7] is 24.7%; in test [8], 32.3%; in [9], -63.9% (active); in test [10], 64.5%.

Consider `Cc1cc2c(cc1C)Nc1sc(NC(=O)CN3CCN(C)CC3)nc1C(=O)N2`, for which the growth in test [1] was 102%; in [2] it was 105%; in test [3] it was 105%; in [4] it was 94.5%; in [5], 101%; in [6], 86.3%. Moreover, the growth was 100% in [7], 98.9% in test [8], 112% in test [9] and 108% in test [10].

`COc1ccc(-c2csc(NC(=O)c3cc(O)c(O)c(O)c3)n2)cc1`: the growth in test [1] is 78.5%; in test [2], 82.3%; in [3] it was 76.9%; in test [4], 64.8%; in test [5] it was 53.7%; in [6], -22.9% (active). Also, the growth in [7] was 58.6%; in [8], 64.4%; in [9], 91.4%; in test [10] it was 65.2%.

`Nc1c2ccccc2nc2ccccc12` (tested in a mixture with another compound): the growth in [1] is 19.2%; in [2], 11%; in test [3], 29.8%; in [4] it was 25.8%; in [5] it was 4.41% (active); in test [6], -22.3% (active). For the same compound, the growth in test [7] was 4.37% (active); in test [8], 32.5%; in test [9], 2.36% (active); in test [10], 19.4%.

With `CN(C(=O)c1ccccc1)N(C)C(=O)c1ccccc1`, the growth in [1] was 110%; in test [2], 112%; in test [3], 96.6%; in test [4] it was 94.7%; in [5], 109%; in test [6], 102%. Besides, the growth is 103% in test [7], 100% in [8], 102% in test [9] and 121% in test [10].

For the compound `O=C(/C=C/c1ccc(Cl)cc1)c1ccccc1`, the growth in [1] is 109%; in test [2], 91%; in test [3] it was 92.2%; in test [4], 115%; in [5], 107%; in test [6] it was 81.1%. Also, the growth in test [7] is 88.9%; in [8], 93.7%; in test [9] it was 120%; in [10], 106%.

Regarding `CCOC(=O)c1c(NC(=O)C2CCCCC2C(=O)O)sc2c1CCCC2` (stereo not given), the growth in test [1] is 99.4%; in test [2], 95.5%; in [3] it was 86.4%; in [4], 104%; in [5] it was 109%; in test [6], 94%. Also, the growth in test [7] is 97.6%; in test [8] it was 106%; in test [9], 114%; in test [10], 108%.

For the compound `COc1ccc(-c2c(N)noc2-c2cc(OC)c3c(c2)OCCO3)cc1`, the growth in test [1] is 1.48% (active); in [2], -17.1% (active); in test [3], 53%; in test [4], 23%; in test [5], 7.94% (active); in test [6], 0.361% (active). Besides, the growth in test [7] was 21.3%; in test [8], 13.1%; in [9] it was -75.8% (active); in test [10], -17.2% (active).

On to `NC(=O)c1ccccc1NC(=O)c1ccccc1Cl`, for which the growth in test [1] is 104%; in [2] it was 105%; in [3], 109%; in test [4], 112%; in [5], 114%; in test [6], 96.5%. Also, the growth was 98.3% in test [7], 102% in [8], 121% in test [9] and 113% in [10].

As for `CCN(CC)c1ccc(C(O)C2=CC(=O)c3ccccc3C2=O)cc1` (stereo not given), the growth was -2.03% (active) in test [1]; 37.5% in test [2]; 25.2% in test [3]; -12.7% (active) in test [4]; 7.97% (active) in [5]; -62.2% (active) in test [6]. Further, the growth in [7] is 47.6%; in test [8] it was 3.34% (active); in test [9], 21.6%; in test [10] it was 3.92% (active).

As for `COc1ccc2nc3cc(Cl)ccc3c(Nc3cc(C(C)C)c(O)cc3C)c2c1`, the growth is 40.1% in test [1]; 79.5% in [2]; 51.5% in [3]; 58.2% in [4]; 35.3% in test [5]; -20.1% (active) in test [6]. Besides, the growth in [7] was 14.5%; in [8], 35.5%; in [9], 15.7%; in test [10], 52.3%.

With `O=C(Nc1ccc(Cl)cc1)c1cc2c(cc1O)[nH]c1ccccc12`, the growth is -22.5% (active) in [1]; 35.9% in test [2]; 26.9% in test [3]; -2.15% (active) in [4]; 12.5% in test [5]; -14.4% (active) in test [6]. Also, the growth in test [7] is 30%; in test [8], 6.54% (active); in [9], 87.3%; in test [10] it was 28.4%.

As for `Nc1nonc1-c1nc2ccccc2n1CC(=O)Nc1ccc2c(c1)COC2=O`, the growth in test [1] was 86.3%; in [2], 87.7%; in test [3] it was 107%; in test [4], 83.8%; in [5], 95.7%; in test [6], 61.6%. Also, the growth in [7] was 88.8%; in [8], 93%; in [9], 98.4%; in [10] it was 108%.
